# From PubChem
# Sampled rows, rich in hits. Any-hit rate of the full collection: about 2.4%.
# Arbovirus anti = antivirals against arbovirus infection, primary screen, cell-based, full library, 10K replicate subset; inhibition, % at 10 µM; 200,000 compounds, 0.37% hits; arbovirus infection cell-based antiviral screen; AID 1251, 2008; in the data active = inhibition above about 30%
# EP2 antag = human EP2 receptor antagonists, primary screen, TR-FRET cAMP, C6 glioma cells; 260,000 compounds, 0.52% hits; C6 glioma cells expressing human EP2; cells stimulated with saturating PGE2; inhibition, % at 25 µM; AID 1422, 2008; Prostaglandin E2 receptor EP2 subtype (Homo sapiens), P43116;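 active = percent inhibition above 40 after rounding to a whole number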;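 note: rat C6 glioma host cells with rolipram phosphodiesterase inhibitor present; the protocol text gives 20 µM as final concentration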
# Hck Nef HTS = inhibitors of Nef-activated human Hck kinase, primary screen, biochemical, Z-Lyte FRET, 384-well, Hck-YEEI; Tyrosine-protein kinase HCK (Homo sapiens), P08631; Recombinant Hck-YEEI plus Nef, Z-Lyte FRET kinase assay; inhibition, % at 20 µM; 220,000 compounds, 0.68% hits; AID 463187, 2010;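 active = Hck-Nef kinase inhibition above about 50%, limit read from the data; inactive = inhibition below that limit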;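 note: 0% = DMSO with Hck plus Nef and 100% = Hck alone without Nef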
# EP2 mod = EP2 receptor modulators, cAMP readout, primary screen, cell-based, HTRF cAMP, PGE2 stimulation; EP2-expressing cells, cAMP HTRF FRET, PGE2 co-stimulation; induction, % at 25 µM; 260,000 compounds, 0.83% hits;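 active = compounds whose cAMP rise, as percent of the full-agonist control response, exceeds 60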;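 note: rat C6 glioma line stably carrying human EP2 under a CMV promoter; the protocol text gives 20 µM as final concentration; 100% = response of wells given 1 µM PGE2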
# p97 inhibitor = inhibitors of human p97 ATPase, primary screen, biochemical. Transitional endoplasmic reticulum ATPase (Homo sapiens), P55072. recombinant p97 ATPase, Kinase-Glo ATP luminescence, 3 h. inhibition, % at 8 µM. 220,000 compounds, 0.42% hits. AID 1481, 2009; in the data active = inhibition above about 15%;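 note: 0% = DMSO vehicle and 100% = wells lacking enzyme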
# Target sequence (P55072 whole entry, looked up): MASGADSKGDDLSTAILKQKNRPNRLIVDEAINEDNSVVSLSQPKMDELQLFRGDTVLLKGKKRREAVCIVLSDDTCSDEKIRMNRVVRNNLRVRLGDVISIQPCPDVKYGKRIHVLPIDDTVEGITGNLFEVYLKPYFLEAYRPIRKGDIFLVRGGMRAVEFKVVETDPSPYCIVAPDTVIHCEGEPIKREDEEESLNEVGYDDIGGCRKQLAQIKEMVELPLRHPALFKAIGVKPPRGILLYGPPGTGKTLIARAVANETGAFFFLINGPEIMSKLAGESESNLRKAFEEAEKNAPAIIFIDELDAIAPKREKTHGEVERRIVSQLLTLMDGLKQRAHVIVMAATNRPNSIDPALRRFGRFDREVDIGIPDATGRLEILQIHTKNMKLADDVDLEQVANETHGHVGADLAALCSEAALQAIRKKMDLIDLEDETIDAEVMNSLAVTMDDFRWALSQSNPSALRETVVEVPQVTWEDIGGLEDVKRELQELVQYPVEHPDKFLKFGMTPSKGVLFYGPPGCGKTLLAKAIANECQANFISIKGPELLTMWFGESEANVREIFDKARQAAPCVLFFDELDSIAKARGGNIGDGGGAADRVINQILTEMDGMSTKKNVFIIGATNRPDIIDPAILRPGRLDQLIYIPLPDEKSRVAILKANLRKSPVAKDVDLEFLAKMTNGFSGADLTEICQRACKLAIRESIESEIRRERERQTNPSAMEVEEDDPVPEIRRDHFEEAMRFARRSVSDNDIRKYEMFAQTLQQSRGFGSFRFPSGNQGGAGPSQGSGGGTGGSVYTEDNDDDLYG
# * marks the source's active call; other numbers are inactive results; x = no result given; ! = not active in a repeat.
SMILES,Arbovirus anti,EP2 antag,Hck Nef HTS,EP2 mod,p97 inhibitor
CCn1c(N(C)N=O)nc2ccccc21,x,10,x,17,x
COc1ccccc1CCNC(=O)c1cc(-c2ccncc2)nc2ccc(Br)cc12,0,2,51*,-1,13
COc1ccc(C2/C(=C(/O)c3ccc(Cl)cc3)C(=O)C(=O)N2CC(C)O)cc1OC (stereo unspecified),x,6,x,-2,x
COc1ccc([N+](=O)[O-])cc1NC(=S)NC(C)=O,-4,8,-11,-8,1
O=C(CSc1ncnc2c1oc1ccccc12)Nc1ccc2c(c1)OCCO2,-3,6,7,21,1
C#CCOCCOCCOCCNc1nc(N2CCN(C(=O)[C@H](CCC(=O)O)n3cc(C(N)Cc4ccc(O)cc4)nn3)CC2)nc(N2CCN(C(=O)[C@H](Cc3cc4ccccc4[nH]3)n3cc(C(N)CC(C)C)nn3)CC2)n1 (stereo partly specified),-1,x,-2,-17,7
CCc1ccccc1NC(=O)CSc1nc2ccc(OC)cc2cc1C,x,22,x,70*,x
O=C(O)/C=C/c1cccc(NC(=O)c2ccccc2)c1,x,7,-3,93*,-16
CC(C)Cc1csc(NC(=O)c2ccccc2Cl)c1C(=O)O,66*,20,1,-39,1
COc1ccc(C2C3=C(Nc4ncnn42)c2ccccc2OC3c2ccc(F)cc2)cc1OC (stereo unspecified),x,10,x,3,x
COC(=O)c1ccccc1NC(=S)NC(=O)c1cccc2ccccc12,-43,17,-1,0,34*
O=C(Cn1nnc(-c2ccccc2NC(=O)c2cccs2)n1)NC1CCCCC1,x,19,x,33,x
CCCCCCCCOC(=O)C1=C(C)Nc2nnnn2C1c1cccs1 (stereo unspecified),-38,3,-1,66*,-3
Cc1ccc(CN(Cc2cc3cc(C)ccc3[nH]c2=O)C(c2nnnn2C2CCCC2)C(C)C)cc1 (stereo unspecified),x,10,x,40,x
Cc1cc(C)c(NC(=O)C2CCCN(S(=O)(=O)c3ccc(-n4cnnn4)cc3)C2)c(C)c1 (stereo unspecified),x,8,x,-16,x
Cc1cccc(CSc2nn3c(=O)c(C)nnc3s2)c1,40*,4,0,2,-4
CC(C(=O)Nc1ccccc1-c1ccccc1)N1CCN(S(=O)(=O)c2ccccc2)CC1 (stereo unspecified),61*,10,2,40,-2
CC(C)C(=O)c1cc2c(cc1NC(=O)c1cccs1)OCCO2,-5,2,2,65*,1
O=c1[nH]c(N2CCCC2)nc2c1CN(Cc1nnnn1Cc1ccco1)CC2,x,10,x,8,x
CC1CC1C(=O)Nc1nc(-c2ccc(Cl)s2)cs1 (stereo unspecified),44*,3,15,-73,-1
Cc1csc(NC(=O)CN2C(=O)C3CC=CCC3C2=O)n1 (stereo unspecified),31*,11,-17,4,2
COc1ccc(-n2[nH]c(C)cc2=O)cc1,-4,7,0,9,28*
O=C(O)CSc1nc(-c2ccccc2)nc2ccc(F)cc12,x,12,x,89*,x
COCCCNC(=O)c1c(NC(=O)c2ccccc2C)sc2c1CCCC2,x,45*,x,-23,x
CCC(NC(=O)c1ccc(-n2cnnc2)cc1Cl)c1ccc(F)cc1 (stereo unspecified),x,7,x,-24,x
SMILES,Arbovirus anti,EP2 antag,Hck Nef HTS,EP2 mod,p97 inhibitor
Cc1nnc(NC(=O)COc2ccc(-c3ccccc3)cc2)s1,x,6,x,-11,x
Cc1ccc2[nH]c(=O)c(CN(C3CCCC3)C(c3nnnn3Cc3ccccc3)C(C)C)cc2c1 (stereo unspecified),x,4,x,1,x
COC(=O)c1ccc(N2CCCCC2)c(N)c1,-2,5,20,28,0
O=C(CSc1nc2ccc(NC(=O)CSc3nnnn3Cc3ccccc3)cc2s1)Nc1ccccc1,-7,13,1,4,4
CCn1c(COc2ccccc2C)nnc1SCC(=O)Nc1ccc(OC)cc1OC,x,10,x,-8,x
COC(=O)CC[C@@H](C)[C@@H]1CC[C@@H]2[C@H]3CC[C@H]4C[C@@H](O)CC[C@]4(C)[C@@H]3CC[C@]21C,x,42*,x,30,x
Cc1ccc(S(=O)(=O)c2c(N)n(CCCN(C)C)c3nc4ccccc4nc23)cc1,x,9,94*,-37,1
O=C(N1CCC(c2ccncc2)CC1)C1(c2ccc(Cl)cc2)CCC1,x,x,x,-20,x
O=C(c1ccc(Cl)nc1)c1cccs1,x,2,24,25,6
CCc1nn(CC(=O)NCc2ccccc2OC)c(=O)c2cc3oc(C)cc3n12,x,x,x,8,x
CC(C)S(=O)(=O)C1=NSC2=NC(=O)/C(=C\c3ccc(-c4ccccc4)o3)C(=N)N21,33*,10,3,39,3
CC(C)(C)c1ccc(S(=O)(=O)NCCN2CCOCC2)cc1,x,10,x,9,x
CN(C(=O)C1CCCCC1)c1nc2c(s1)CCc1occc1-2,x,x,x,2,x
CC(C)(C)NC(=O)COC(=O)CCC(=O)c1ccc(F)cc1,10,89*,-34,-8,-7
Cc1ccc(NC(=O)CSc2nc3sc(C)c(C)c3c(=O)[nH]2)c(C)c1,x,16,x,-7,x
CCOc1ccc(OCC)c(NC(=O)CSc2nc3cc(OC)ccc3cc2C#N)c1,x,15,x,-9,x
C=C(C)CSc1nc2ccccc2c(=O)n1Cc1ccccc1,x,9,x,26,x
CC(C)c1nc2ccccc2c2nn(CC(=O)NCc3ccc(F)cc3)c(=O)n12,x,4,x,-21,x
CC1(C)CC[C@]2(CO)[C@@H](O)C[C@]3(C)C(=CCC4[C@@]5(C)CC[C@H](O)C(C)(C)C5CC[C@]43C)[C@@H]2C1 (stereo partly specified),x,53*,x,x,x
CCOC(=O)c1c(NC(=O)COc2cccc3c2CCN(CC)C3=O)sc2c1CCC2,4,11,8,64*,3
O=C1c2ccccc2C(Nc2ccc(S(=O)(=O)N3CCCCC3)cc2)N1c1ccccn1 (stereo unspecified),32*,10,18,x,1
CC(C)N(C(=O)c1ccccc1-c1ccccc1)C(C)C,-8,18,1,63*,-1
CC(C)(C)C1CCC2(CC1)CCN(CCCN1CCOCC1)CC2,x,44*,x,7,x
CCOc1ccc2[nH]c(=O)c(CN(Cc3ccccc3)C(CC)c3nnnn3C3CCCC3)cc2c1 (stereo unspecified),x,20,x,62*,x
COC(=O)c1c(-c2ccccc2)csc1NC(=O)C1CC=CCC1C(=O)O (stereo unspecified),15,9,-19,29,-5
SMILES,Arbovirus anti,EP2 antag,Hck Nef HTS,EP2 mod,p97 inhibitor
COC(=O)c1sccc1NC(=O)CSc1ccccc1NS(=O)(=O)c1ccc(Br)cc1,32*,3,1,28,0
Cc1cc(=O)c2cc(Cl)ccc2[nH]1,18,x,2,-10,4
CCC1Oc2nc3ccccc3cc2CN(CCOC)C1=O (stereo unspecified),x,x,x,5,x
COc1ccc(N2CC(O)=C(c3nc(-c4ccc(Br)cc4)cs3)C2=N)cc1,-3,48*,0,-32,1
CCOC(=O)c1ccc(N2N=C(C)/C(=C/C=C/c3ccco3)C2=O)cc1,-6,5,8,-5,0
Cc1cc(C(=O)COC(=O)c2ccccc2Br)c(C)n1CC1CCCO1 (stereo unspecified),x,3,25,-26,-13
CCCCC(CC)Cn1c(N)c(C#N)c2nc3ccccc3nc21 (stereo unspecified),10,8,6,-4,1
